Test results taken from PubChem BioAssay (NCI).
Compounds without any hit were thinned out: in the full panel of roughly 83,000, 20% have a hit.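 Cell lines were cultured in 96-well plates, exposed to a single compound concentration, and assessed for percent growth 48 hours later.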 Values without a mark were called inactive. Activity calls are given as the source filed them. The calls were made as follows: active = growth percent below 10; inactive = the rest.

What follows are compounds tested on TK-10 renal (assay: NCI-60 one-dose screen, 48 h (100 = growth as untreated, 0 = no growth, -100 = all killed)). Settings: 10 µM unless noted.

Going from `COc1ccc(CCN2C(=O)C(C)(C)SC2=S)cc1OC` to `O=C1/C(=C\c2ccco2)SC(=S)N1CCc1ccc(O)cc1`, the growth rises from 96.3% to 130%.

Compared with `Cc1nnc2nc(N)[nH]n2c1=O`, `Cc1cc(Cl)c2c(N(C)C)cccc2n1` is higher in growth: 89.8% for the first, 125% for the second.

Going from `COc1cccc(-c2nn(-c3ccccc3)cc2-c2ccnc(NCCNS(=O)(=O)c3cccc(F)c3)c2)c1` to `COc1ccc(NC(=O)c2ccc3c(c2)nc(-c2cc4ccccc4[nH]c2=O)n3-c2cc(C(C)(C)C)[nH]n2)cc1`, the growth rises from 36.7% to 107%.

First: COc1ccccc1-n1cnc(N)c1C(=O)c1cc(OC)c(OC)c(OC)c1
Second: COc1cc(/C=C/c2cc(/C=C/c3ccc(O)c(OC)c3)n(-c3ccccc3)c(=O)n2)ccc1O
The growth of the first is lower: 80.8% for the first, 113% for the second.

First: Cc1cc(N2CCCCC2)nc(N(CCNc2ccnc3cc(Cl)ccc23)Cc2ccco2)n1
Second: Cc1ccc2oc(=O)cc(-c3sc(N4CCCCC4)nc3-c3ccccc3)c2c1
The growth of the first is lower: 68.5% for the first, 161% for the second.

Compared with `N#CC1=C(N)Oc2c(c(N)nn2-c2ccccc2)C1c1ccc(Cl)cc1Cl` (stereo unspecified), `N#CC1=C(N)Oc2c(sc3c(F)cccc23)C1c1ccc(Cl)cc1` (stereo unspecified) is lower in growth: 123% for the first, 78.4% for the second.

Compared with `Cc1ccc(Cc2cnc(NC(=O)/C=C/c3cccc(C)c3)s2)cc1`, `Cc1cc(C=O)c(C)c2c1[nH]c1ccccc12` is higher in growth: 28.3% for the first, 78% for the second.

Compared with `Oc1cccc2oc(=S)[nH]c12`, `O=C(O)/C(=C/c1ccc(O)cc1)c1ccccc1` is lower in growth: 106% for the first, 98.3% for the second.

Going from `NC(=O)NCC1CCCCC1` to `Nc1c2c(nc3ccc(Cl)cc13)CC(c1ccc(O)cc1)CC2=O` (stereo unspecified), the growth falls from 95.5% to 81.5%.

Going from `CC(=O)OCCCCCCn1c2ccccc2c2c3c(c4c5ccccc5n(C)c4c21)C(=O)N(O)C3=O` to `COc1ccc(-n2c(/C=C/c3ccc(O)c(OC)c3)cc(/C=C/c3ccc(O)c(OC)c3)nc2=O)cc1`, the growth rises from 80.6% to 104%.

Compared with `C/C(=N\NC(=O)C(C)SC(C)C(=O)N/N=C(\C)c1cccnc1)c1cccnc1` (stereo unspecified), `CCCCC/C(=C\c1ccccc1)C1OC(C)C(C)O1` (stereo unspecified) is lower in growth: 106% for the first, 91% for the second.

With `N#Cc1cnc2cc(OC[C@@H](O)CO)c(NC(=O)CC3CSSC3)cc2c1Nc1ccc(OCc2cccc(F)c2)c(Cl)c1` the growth was -60.5% (active).
In the case of `Cc1nn2c(-c3nc4cc(Cl)c(Cl)cc4[nH]3)c(-c3ccc(F)cc3)nc2s1`, the growth is reported as -33.1% (active).
With `O=C1c2ccccc2C(=Cc2ccccc2)c2ccccc21` the growth was -7.83% (active).
For `O=C1CCC/C=C\C[C@H]2C=C(Cl)C(=O)/C2=C/C[C@H](CCCCC(F)(F)F)OC(=O)CCC/C=C\C[C@H]2C=C(Cl)C(=O)/C2=C/C[C@H](CCCCC(F)(F)F)O1`, the growth was -23% [7.5 µM] (active).
